Measurements published in PubChem BioAssay (NCATS).
Inconclusive results are not listed. Calls of active or inactive are those of the source. The call rests on the fitted dose curve; in most records, active means well fitted curve in the direction sought with a large enough effect; inconclusive means small, poorly fitted or top-dose-only effect, or another doubt; inactive means no such curve, though single readings can be large; an effect the other way counts as inactive or inconclusive.

Tests used:
[1] = NCATS anti-infectives library activity on HEK293 viability as a counter-qHTS vs the C. elegans viability qHTS (AID 1745854); further: on the % scale 0 is the no-effect control and ±100 the full control effect
Procedure, shortened: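 CellTiter-Glo luminescence, read on a CCD imager, scored viability of HEK293 cells after 24 hr compound exposure at 37C. Library tested in several concentrations, 1:5 steps, up to 41.7 uM; digitonin served as control.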

[2] = target: Metallo-beta-lactamase type 2 (Klebsiella pneumoniae) (UniProt C7C422); test: qHTS to identify inhibitors of the New Delhi Metallo-beta-lactamase (NDM): assay validation screen against the NCATS LOPAC Collection (AID 1794843);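 further: nitrocefin turnover by NDM-1 measured as 485 nm absorbance at plateau; on the % scale 0 is the no-effect control and ±100 the full control effect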
Procedure, shortened: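 NDM-1 at 2 nM final in 50 mM HEPES pH 7.0, 1 uM ZnSO4, 0.01% Tween20, preincubated with LOPAC compounds pinned in DMSO; 50 uM nitrocefin (stock) added. Hydrolysis read as absorbance at 485 nm in the plateau phase.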

[3] = target: Glutathione peroxidase 1 (Homo sapiens) (UniProt P07203); test: Primary qHTS Assay for Inhibitors of Recombinant Selenoprotein Glutathione Peroxidase 1 (GPX1) (AID 1845191); further: nearly all actives have a fitted effect of over 65% in size; on activity, negative = inhibition: on the % scale 0 is the no-effect control and ±100 the full control effect
Procedure, shortened: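 GR-coupled readout: NADPH consumption tracked by fluorescence, ex 340/em 450 nm, at t=0 and after 15 min at RT. Final mix 10 nM GPX1, 1 mM GSH, 0.5 mM CHP, 0.5 mM NADPH, 100 nM GR, 0.01% BSA, following 30 min enzyme–compound preincubation.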

[4] = target: Phospholipid hydroperoxide glutathione peroxidase GPX4 (Homo sapiens) (UniProt P36969); test: Primary qHTS Assay for Inhibitors of Recombinant Selenoprotein Glutathione Peroxidase 4 (GPX4) (AID 1845192); conditions: outcome: dose series up to 50 µM unless noted; further: nearly all actives have a fitted effect of over 65% in size
Procedure, shortened: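 Steps: GPX4 plus compound, 30 min RT; add GR/GSH/NADPH master mix; start with cumene hydroperoxide; read 340/450 nm fluorescence at 0 and 15 min. Finals were 200 nM GPX4, 1 mM GSH, 0.5 mM CHP, 0.5 mM NADPH, 100 nM GR.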

7G8 = test: qHTS profiling for inhibitors of Plasmodium falciparum proliferation (AID 504749); further: nearly all actives have a fitted effect of over 60% in size; further: potency means the concentration at half of the fitted maximal effect;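 on activity, negative = inhibition: 0% = DMSO vehicle and full inhibition = artemisinin control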; conditions: P. falciparum in erythrocytes, SYBR Green DNA, 72 h; series mostly up to 28.7 µM
Procedure, shortened: (§1)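 SYBR Green fluorescence (ex 485 nm, em 535 nm) reports parasite DNA after 72 h compound exposure of infected red cells at 0.3% parasitemia, 2.5% hematocrit; signal normalized to 0.29 uM artemisinin and vehicle wells.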

ATS95 = test: as above; conditions: P. falciparum in erythrocytes, SYBR Green DNA, 72 h; series mostly up to 28.7 µM
Procedure, shortened: as §1

C2A = test: as above; conditions: P. falciparum in erythrocytes, SYBR Green DNA, 72 h; series mostly up to 28.7 µM
Procedure, shortened: as §1

[5] = target: Phenylethanolamine N-methyltransferase (Homo sapiens) (UniProt P11086); test: Confirmatory Screen for Target Class Profiling of Small Molecule Inhibitors of Methyltransferases (AID 1745852); conditions: MTase-Glo luminescence, SAH detection, recombinant enzyme; measured here: PNMT max response; stronger effect = lower value
[6] = target: Luciferin 4-monooxygenase (Photinus pyralis) (UniProt P08659); test: Primary firefly luciferase (FLuc) qHTS assay for identification of artifact compounds. (AID 1845220);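 further: plate controls were DMSO vehicle for no effect and no enzyme for full effect; nearly all actives have a fitted effect of over 60% in size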
Procedure, shortened: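 D-luciferin and ATP (10 uM each, final) in Tris acetate buffer pH 7.6 were incubated with compounds for 15 min at room temperature. The reaction was started with 10 nM Photinus pyralis luciferase and luminescence read after 5 min. Percent inhibition was fitted to a 4-parameter Hill equation.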

[7] = Primary fluorescence-based thiol-reactive (MSTI) qHTS assay for identification of artifact compounds. (AID 1845221);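 further: thiol-reactive compounds lower the probe fluorescence signal; nearly all actives have a fitted effect of over 65% in size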
Procedure, shortened: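 One-hour, room-temperature, dark incubation of compound with 4 uM MSTI in PBS (pH 7.4, 2% DMSO) precedes a fluorescence read at 525 nm excitation, 598 nm emission; Hill-equation fitting yields concentration-response values.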

[8] = test system: Nanoluciferase (engineered Oplophorus gracilirostris luciferase); test: Primary Nanoluciferase (NLuc) qHTS assay for identification of artifact compounds. (AID 1845222);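 further: 0% = DMSO and -100% = no enzyme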
Procedure, shortened: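 Diluted conditioned medium from NLuc-expressing S16 cells treated with compounds for 15 min at room temperature, then Nano-Glo substrate added; luminescence read after 5 min. Percent inhibition versus no-enzyme and DMSO controls fitted to 4-parameter Hill equation.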

[9] = Primary redox qHTS assay for identification of artifact compounds. (AID 1845223);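 further: 0% = DMSO and 100% = reference compound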
Procedure, shortened: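 Redox-cycling detection via DTT (250 uM final) oxidation coupled to Amplex Red (25 uM)/HRP (250 mU/mL) in HBSS. 15 min preincubation plus 30 min after DTT, room temperature. Ex/Em 525/598 nm; 4-parameter Hill fit against DMSO and 10 uM DA3003.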

3D7 = test: qHTS profiling for inhibitors of Plasmodium falciparum proliferation (AID 504749); further: nearly all actives have a fitted effect of over 60% in size; further: potency means the concentration at half of the fitted maximal effect;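 on activity, negative = inhibition: 0% = DMSO vehicle and full inhibition = artemisinin control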; conditions: P. falciparum in erythrocytes, SYBR Green DNA, 72 h; series mostly up to 28.7 µM
Procedure, shortened: as §1

AS120 = test: as above; conditions: P. falciparum in erythrocytes, SYBR Green DNA, 72 h; series mostly up to 28.7 µM
Procedure, shortened: as §1

CP185 = test: as above; conditions: P. falciparum in erythrocytes, SYBR Green DNA, 72 h; series mostly up to 28.7 µM
Procedure, shortened: as §1

[10] = as above; conditions: P. falciparum in erythrocytes, SYBR Green DNA, 72 h; for activity, negative = inhibition: at 28.7 µM (top of the series)
Procedure, shortened: as §1

AA1029 = test: as above; conditions: P. falciparum in erythrocytes, SYBR Green DNA, 72 h; series mostly up to 28.7 µM
Procedure, shortened: as §1

ATS189 = test: as above; conditions: P. falciparum in erythrocytes, SYBR Green DNA, 72 h; series mostly up to 28.7 µM
Procedure, shortened: as §1

CP191 = test: as above; conditions: P. falciparum in erythrocytes, SYBR Green DNA, 72 h; series mostly up to 28.7 µM
Procedure, shortened: as §1

Chain of Phenylethanolamine N-methyltransferase (Homo sapiens) (P11086 whole entry, looked up): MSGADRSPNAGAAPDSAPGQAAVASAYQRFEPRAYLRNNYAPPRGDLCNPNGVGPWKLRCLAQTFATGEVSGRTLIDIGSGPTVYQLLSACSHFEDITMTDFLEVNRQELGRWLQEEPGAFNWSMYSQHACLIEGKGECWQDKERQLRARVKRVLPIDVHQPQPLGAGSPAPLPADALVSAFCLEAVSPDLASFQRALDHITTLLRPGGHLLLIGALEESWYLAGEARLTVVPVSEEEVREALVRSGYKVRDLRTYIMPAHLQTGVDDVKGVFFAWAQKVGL
Chain of Glutathione peroxidase 1 (Homo sapiens) (P07203 whole entry, looked up): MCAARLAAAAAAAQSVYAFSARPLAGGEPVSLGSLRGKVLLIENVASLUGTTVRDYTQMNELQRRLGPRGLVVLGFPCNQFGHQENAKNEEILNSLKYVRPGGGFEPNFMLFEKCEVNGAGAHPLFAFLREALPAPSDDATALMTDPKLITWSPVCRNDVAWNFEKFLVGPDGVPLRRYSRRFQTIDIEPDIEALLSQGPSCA
Chain of Phospholipid hydroperoxide glutathione peroxidase GPX4 (Homo sapiens) (P36969 whole entry, looked up): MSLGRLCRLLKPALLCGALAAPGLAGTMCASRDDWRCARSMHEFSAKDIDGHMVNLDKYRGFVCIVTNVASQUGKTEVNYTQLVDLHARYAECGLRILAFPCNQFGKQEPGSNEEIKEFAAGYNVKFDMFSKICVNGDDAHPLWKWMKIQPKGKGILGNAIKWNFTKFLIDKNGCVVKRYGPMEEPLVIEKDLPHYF
Chain of Metallo-beta-lactamase type 2 (Klebsiella pneumoniae) (C7C422 whole entry, looked up): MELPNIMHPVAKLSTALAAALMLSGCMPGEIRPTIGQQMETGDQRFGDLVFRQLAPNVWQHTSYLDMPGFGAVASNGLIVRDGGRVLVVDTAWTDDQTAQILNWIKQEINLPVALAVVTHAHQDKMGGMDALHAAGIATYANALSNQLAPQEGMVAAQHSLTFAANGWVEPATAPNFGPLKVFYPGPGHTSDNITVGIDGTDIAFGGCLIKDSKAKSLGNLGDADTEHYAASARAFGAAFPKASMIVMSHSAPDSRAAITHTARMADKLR

CN(C)CCCN1c2ccccc2Sc2ccc(C(F)(F)F)cc21
active: Potency (7G8) 5.01 µM
inactive: outcome [1] | Potency [2] | Potency [3] | outcome [4] | Potency (ATS95) | Potency (C2A)

CN/C(=C\[N+](=O)[O-])NCCSCc1ccc(CN(C)C)o1
inactive: Potency [2] | Potency [3] | outcome [4]

C[C@@H](O)[C@H]1C(=O)N2C(C(=O)O)=C(SCCN=CN)C[C@H]12
inactive: Potency [2] | Potency [3] | outcome [4]

Cc1cccc(C)c1NC(=O)C(C)N (stereo unspecified)
inactive: Potency [2] | Potency [3] | outcome [4]

CN1C(=O)CC[C@H]1c1cccnc1
inactive: Potency [2] | Potency [3] | outcome [4]

CCCN1C[C@H](CSC)C[C@@H]2c3cccc4[nH]cc(c34)C[C@H]21
active: Potency (7G8) 11.2 µM | Potency (AS120) 12.6 µM | Potency (ATS95) 7.94 µM
0.569%: activity [5]
inactive: Potency [2] | Potency [3] | outcome [4] | outcome [6] | outcome [7] | outcome [8] | outcome [9] | Potency (3D7) | Potency (CP185)

C=CCc1ccccc1OCC(O)CNC(C)C (stereo unspecified)
active: Potency (7G8) 8.91 µM | Potency (AA1029) 10 µM | Potency (AS120) 4.47 µM
inactive: outcome [1] | Potency [2] | Potency [3] | outcome [4] | activity, negative = inhibition ([10]; parasite line A) -5.93% | Potency (3D7) | Potency (C2A)

CC(C)NCC(O)c1cc(O)cc(O)c1 (stereo unspecified)
inactive: Potency [2] | Potency [3] | outcome [4]

COC(=O)C1=C(C)NC(C)=C(C(=O)OCCN(C)Cc2ccccc2)C1c1cccc([N+](=O)[O-])c1 (stereo unspecified)
inactive: Potency [2] | Potency [3] | outcome [4]

CCC(=O)c1ccc2c(c1)N(CCCN(C)C)c1ccccc1S2
-2.93%: activity [5]
inactive: Potency [2] | Potency [3] | outcome [4] | activity, negative = inhibition ([10]; parasite line A) -23.2% | activity, negative = inhibition ([10]; parasite line B) -3.51% | Potency (3D7) | Potency (CP185)

N[C@@H](COP(=O)(O)O)C(=O)O
inactive: Potency [2] | Potency [3] | outcome [4]

CNCCCN1c2ccccc2CCc2ccccc21
inactive: outcome [1] | Potency [2] | Potency [3] | outcome [4]

CN(C)CC[C@@H](c1ccc(Br)cc1)c1ccccn1
0.473%: activity [5]
active: Potency (7G8) 8.91 µM
inactive: Potency [3] | outcome [4] | activity, negative = inhibition ([10]; parasite line A) -5.21% | activity, negative = inhibition ([10]; parasite line B) 2.6% | Potency (3D7) | Potency (ATS189) | Potency (C2A)

CC(=O)Nc1nnc(S(N)(=O)=O)s1
inactive: outcome [1] | Potency [2] | Potency [3] | outcome [4] | activity, negative = inhibition ([10]; parasite line A) -9.91% | activity, negative = inhibition ([10]; parasite line B) 6.59% | Potency (3D7) | Potency (7G8) | Potency (AA1029) | Potency (AS120) | Potency (ATS189) | Potency (ATS95) | Potency (C2A) | Potency (CP185) | Potency (CP191)

CC1=C(C)C(=O)C(CCCCC#CCCCC#CCO)=C(C)C1=O
active: Potency ([10]; parasite line A) 11.2 µM | Potency (3D7) 12.6 µM | Potency (7G8) 2.51 µM | Potency (AS120) 6.31 µM | Potency (C2A) 10 µM
inactive: Potency [2] | Potency [3] | outcome [4]
5.31%: activity [5]
